Assay results as given in the supplement of paper PMC6555819.

Experiments:
Assay in all cases: PBM binding z-score (relative to random genomic background probes); higher = stronger binding; sequences stand for … in GC…GCGATTGACAGCGTAGAATGAAGG
[1] = tested on: FXR:RXRa (NR concentration 270 nM, RXRa partner concentration 90 nM)
In short: (§1)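 Custom Agilent 4×180K protein-binding microarrays carried double-stranded probes, each with a 34-nt variable region. These regions held direct-repeat seeds, single-nucleotide variants, half-site ablations and random human genomic background sequences. Ligand-free nuclear receptor dimers were incubated on the arrays for 1 h, antibodies against each partner (one per run) detected binding, and scanned fluorescence was regression-normalized. Binding z-scores take the random background probes as reference.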

[2] = tested on: LXRa:RXRa (NR concentration 270 nM, RXRa partner concentration 90 nM)
In short: as §1

[3] = tested on: LXRa homodimer (NR concentration 270 nM)
In short: as §1

[4] = tested on: LXRb:RXRa (NR concentration 270 nM, RXRa partner concentration 90 nM)
In short: as §1

[5] = tested on: LXRb homodimer (NR concentration 270 nM)
In short: as §1

[6] = tested on: PPARa:RXRa (NR concentration 270 nM, RXRa partner concentration 90 nM)
In short: as §1

[7] = tested on: PPARg:RXRa (NR concentration 180 nM, RXRa partner concentration 90 nM)
In short: as §1

[8] = tested on: PPARg:RXRa 270nM:90nM, anti-RXR (NR concentration 270 nM, RXRa partner concentration 90 nM)
In short: as §1

[9] = tested on: PPARg:RXRa 30nM:10nM, anti-RXR (NR concentration 30 nM, RXRa partner concentration 10 nM)
In short: as §1

[10] = tested on: PPARg:RXRa 90nM:30nM, anti-RXR (NR concentration 90 nM, RXRa partner concentration 30 nM)
In short: as §1

[11] = tested on: PPARg:RXRa DBDmut IVT, anti-RXR (DBD mutation: RXRa K156A/R161A, NR concentration 270 nM, RXRa partner concentration 90 nM)
In short: as §1

[12] = tested on: PPARg:RXRa IVT, anti-PPARg (NR concentration 270 nM, RXRa partner concentration 90 nM)
In short: as §1

[13] = tested on: PPARg DBDmut:RXRa IVT, anti-PPARg (DBD mutation: PPARg1 K132A/R137A, NR concentration 270 nM, RXRa partner concentration 90 nM)
In short: as §1

[14] = tested on: PPARg DBDmut IVT, anti-PPARg (DBD mutation: PPARg1 K132A/R137A, NR concentration 270 nM)
In short: as §1

[15] = tested on: PPARg homodimer (NR concentration 180 nM)
In short: as §1

[16] = tested on: PXR:RXRa (NR concentration 270 nM, RXRa partner concentration 90 nM)
In short: as §1

[17] = tested on: PXR homodimer (NR concentration 270 nM)
In short: as §1

[18] = tested on: RARa:RXR (NR concentration 270 nM, RXRa partner concentration 90 nM)
In short: as §1

[19] = tested on: RARa homodimer (NR concentration 270 nM)
In short: as §1

[20] = tested on: RARb:RXRa (NR concentration 270 nM, RXRa partner concentration 90 nM)
In short: as §1

Row | Sequence | PBM binding z-score [1] | PBM binding z-score [2] | PBM binding z-score [3] | PBM binding z-score [4] | PBM binding z-score [5] | PBM binding z-score [6] | PBM binding z-score [7] | PBM binding z-score [8] | PBM binding z-score [9] | PBM binding z-score [10] | PBM binding z-score [11] | PBM binding z-score [12] | PBM binding z-score [13] | PBM binding z-score [14] | PBM binding z-score [15] | PBM binding z-score [16] | PBM binding z-score [17] | PBM binding z-score [18] | PBM binding z-score [19] | PBM binding z-score [20]
1 | TTACCAAGGTGAAAGGACGTTGATGCACGCCTTG | 0.449 | 0.351 | -0.414 | 0.198 | -0.801 | 1.72 | 2.29 | 3.48 | 1.96 | 3.14 | 1.91 | 2.84 | 0.863 | 0.655 | 0.691 | -0.0719 | -0.136 | 0.603 | -0.181 | 1.6
2 | TCTCGGAGGACACGAAGGGCAGAGCTTTCCAGAG | 0.172 | -0.265 | -0.59 | -0.711 | -1.26 | -0.128 | -0.047 | 0.753 | 1.78 | 1.13 | 1.13 | 0.0832 | -0.999 | -0.906 | -0.399 | -0.198 | -0.159 | -0.136 | -1.15 | 1.97
3 | AGAACGAGGGCAACGAGTTGATAGCACGGGTGGC | 0.357 | 0.068 | -0.499 | -0.258 | -0.674 | 1.59 | 1.67 | 1.29 | 0.0508 | 0.609 | 3.47 | 3.2 | 0.361 | -0.0508 | -0.253 | 1.49 | 3.88 | 0.217 | -0.868 | 2.23
4 | CTCGCAAGGTCGTGCTCAGGTGAGTATACCAAAC | 2.12 | 1.71 | -0.122 | 1.37 | -0.498 | 2.81 | 0.423 | 1.04 | -0.426 | 0.224 | 0.0828 | 0.996 | -0.606 | -0.427 | 0.113 | 1.76 | -0.272 | 2.37 | -0.702 | 2.47
5 | CCGACTGGGGGAAAGGTTACCATACTCAGTACGA | 1.81 | 2.38 | 0.42 | 3.4 | 3.72 | 5.42 | 9.9 | 9.24 | 8.87 | 9.88 | 2.52 | 5.31 | 3.53 | 3.07 | 1.86 | 2.63 | 0.241 | 3.24 | 0.206 | 2.04
6 | GATACAGGGTCAAGGCCAGCGTACGCGTATTGAT | 6.93 | 4.12 | 0.203 | 3.86 | -0.187 | 5.63 | 5.9 | 5.32 | 2.19 | 4.12 | 2.09 | 3.85 | 0.49 | -0.316 | 2.29 | 3.48 | 0.372 | 4.36 | 1.03 | 4.52
7 | CGAACTAGGTCAGAACGGGACAGTGAAGGATGAT | 0.777 | 0.488 | -0.316 | 0.113 | -0.487 | 3.16 | 5.01 | 4.15 | 1.79 | 3.38 | 6.92 | 7.17 | 2.46 | 2.6 | 1.57 | 0.217 | -0.225 | 0.856 | -0.237 | 2.75
8 | CCGACCGGGGCAGAAAGGTTACCATACCATCCGG | 0.539 | 0.79 | -0.149 | 0.91 | -1.19 | 1.89 | 0.899 | 1.07 | -0.267 | 0.343 | -0.478 | -0.0375 | -0.85 | -1.32 | 0.496 | 1.16 | -0.029 | 1.83 | -0.144 | 2.06
9 | TCTCGGAGGACACGAAAGGTCAGAGATCGACATC | 3.24 | 3.71 | 2.64 | 3.32 | 0.0145 | 3.65 | 1.5 | 2.75 | 2.97 | 2.88 | 1.64 | 1.91 | 0.484 | 0.156 | 2.63 | 3.95 | 0.205 | 4.31 | 0.638 | 4.4
10 | AGAATGAGGTTATTAATATCAGGGAATTGCGGTC | 1.19 | 1.32 | 0.394 | 1.3 | -0.0827 | 2.47 | 1.54 | 1.67 | 0.598 | 1.35 | 2.96 | 2.52 | 1.52 | 0.456 | 0.953 | 1.27 | 0.447 | 1.32 | 0.74 | 1.18
